Compounds with a hit are over-represented: about 6.5% of the library has one in this group of screens.
Fluor 339 460 = intrinsic fluorescence of library compounds, ex339/em460 – biochemical, MLSMR library, data from DPM-DC assay, artefact control, profiling panel; fluorescence fold increase at 10 µM; AID 709, 2007; 5.5% of 65,000 active; compound autofluorescence, ex339/em460 nm, NADH buffer; stronger effect = higher value; 1 = no-compound wells, NADH background;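 active = at 10 µM, mean starting fluorescence two-fold or more over control wells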;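 also: signal is the first read of a kinetic run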
A340 absorber = compound light absorbance at 340 nm, profiling panel, artefact control, biochemical, MLSMR library, data from PS, PMK, MK assays. compound absorbance at 340 nm, fold over control. fold change at 10 µM. 65,000 tested, under 10 active. AID 708, 2007;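 active = at 10 µM dose, initial 340 nm absorbance at least 2 fold that of control wells; inactive = change under 2 fold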;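 also: initial absorbance extrapolated from kinetic A340 decline of NADH oxidation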
MK inhibit = S. pneumoniae MK inhibitors, primary screen, biochemical, PK/LDH-coupled NADH absorbance | purified MK, PK/LDH-coupled NADH absorbance 340 nm | inhibition, % at 10 µM | AID 555, 2006 | 0.48% of 65,000 active | mevalonate kinase [Streptococcus pneumoniae D39];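 active = ranked among the strongest by inhibition in the single 10 µM screen, a fixed top-ranked set picked for dose follow-up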
DPM-DC inhibit = S. pneumoniae DPM-DC inhibitors, primary screen, biochemical, PK/LDH-coupled NADH fluorescence. purified DPM-DC. diphosphomevalonate decarboxylase (Streptococcus pneumoniae D39). calls only at 10 µM. 0.49% of 65,000 active;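 active = the 320 compounds with the highest percent inhibition in the single-dose primary screen, excluding strongly autofluorescent ones, cut at about 32% in these data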;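 also: kinetic rate of NADH fluorescence loss reporting ADP formed by the decarboxylase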
PMK inhibit = S. pneumoniae PMK inhibitors, primary screen, biochemical, mevalonate pathway, pilot trial included; inhibition, % at 10 µM; 0.49% of 65,000 active; AID 539, 2006; phosphomevalonate kinase (Streptococcus pneumoniae D39); purified PMK, PK/LDH-coupled NADH absorbance 340 nm;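 active = top-ranked compounds by inhibition in the single 10 µM screen, taking a fixed number of the strongest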
NADH coupling = inhibitors of PK/LDH coupling enzymes, profiling panel, artefact control, biochemical, MLSMR library | coupled PK/LDH NADH assays, four targets | IC50, µM (top dose mostly 10 µM) | 0.02% of 65,000 active | AID 774, 2007;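 active = single-dose screening hits from any of four coupled enzyme assays that gave an IC50 when retested across doses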;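 also: the DPM-DC format reads NADH fluorescence rather than 340 nm absorbance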
Hits are given with their value; . = inactive; / = not tested or not shown; + = active, no number.

SMILES	Fluor 339 460	A340 absorber	MK inhibit	DPM-DC inhibit	PMK inhibit	NADH coupling
CCc1nc2ccccc2c(NC(=O)CN2CCC(C)CC2)c1C	.	.	.	.	.	.
CNc1nnc(-c2cc3ccccc3oc2=O)s1	2.3	.	.	.	.	.
Cc1cc(C(=O)CSc2n[nH]c(N)n2)c(C)n1-c1cccc(F)c1	.	.	.	.	.	.
O=C(CSc1nnc(Cc2cc(=O)[nH]c(=O)[nH]2)n1-c1ccccc1)N1CCCCC1	.	.	.	.	.	.
Cn1c(NCCCN2CCOCC2)nc2c1c(=O)n(Cc1ccc(Cl)cc1)c(=O)n2C	.	.	.	.	.	.
O=C(c1cccn2c(=O)c3ccccc3nc12)N1CCN(Cc2ccc3c(c2)OCO3)CC1	4.98	.	.	/	.	.
CCCn1c(=NC(C)=O)c(C#N)cc2c(=O)n3cccc(C)c3nc21	2.89	.	.	/	.	.
O=C(CSc1ccccc1C(=O)NCCCN1CCCC1=O)NCc1ccco1	.	.	.	.	.	.
CCOC(=O)c1c(NC(=O)c2ccco2)sc2c1CCCCC2	2.1	.	.	/	.	.
CCCNc1ncccc1C(N)=O	3.4	.	.	/	.	.
COCCCn1c(=S)[nH]c2ccc(N3CCOCC3)cc2c1=O	3.8	.	.	+	.	.
O=C(NCc1ccco1)Nc1ccc(Br)cc1	.	.	.	.	.	.
N#Cc1c(N2CCOCC2)nc(-c2ccco2)c2c1CCCC2	2.3	.	.	/	.	.
Cc1cc(=O)oc2c(CN3CCN(C)CC3)c(O)c(Cl)cc12	2.49	.	.	/	.	.
CC1CN(C(=O)c2cccc(S(=O)(=O)N3CCOCC3)c2)CC(C)O1 (stereo not drawn)	.	.	.	.	.	.
COc1ccc(-c2ccc(-c3noc(C(C)C)n3)c(OC)n2)cc1	3.99	.	.	/	.	.
O=c1nc2c(-c3ccccc3F)n[nH]n2c2ccccc12	5.1	.	.	/	.	.
N=c1c(C(=O)NCc2ccc(F)cc2)cc2c(=O)n3ccccc3nc2n1Cc1ccco1	2.7	.	.	.	.	.
CC1CCc2nc(N)c(C#N)c(-c3cccnc3)c2C1 (stereo not drawn)	.	.	.	.	.	.
CS(=O)(=O)N(CCc1ccccc1)CC(N)=O	.	.	.	.	.	.
CC1=C(C(=O)OCC(C)C)C(c2cc3c(cc2Br)OCO3)NC(=O)N1C (stereo not drawn)	.	.	.	.	.	.
COc1ccccc1CNC(=O)C1CCN(S(=O)(=O)N2CC(C)CC(C)C2)CC1 (stereo not drawn)	.	.	.	.	25	.
COc1ccc(-c2cc(C(F)F)n3ncc(C(=O)N4CCN(C(=O)c5ccco5)CC4)c3n2)cc1	2.1	.	.	/	.	.
CCC(C)NC(=O)CSC1=Nc2ccccc2C2=NC(CC(=O)NCc3ccc(F)cc3)C(=O)N12 (stereo not drawn)	2.83	.	.	.	.	.
COc1ccccc1-c1nn2c(C(F)(F)F)nnc2s1	3.01	.	.	.	.	.
SMILES	Fluor 339 460	A340 absorber	MK inhibit	DPM-DC inhibit	PMK inhibit	NADH coupling
CCOCCCNc1ccc(-c2ccccc2)nn1	.	.	.	.	.	.
CCc1c(C)nc(N)n2c(SCC(=O)N3CCCC(C)C3)nnc12 (stereo not drawn)	.	.	.	.	.	.
O=C(c1cc2c(=O)n3ccccc3nc2s1)N1CCOCC1	4.9	.	.	/	.	.
O=C1NC2=C(C(=O)c3ccccc32)C(c2ccccc2)N1 (stereo not drawn)	.	.	.	.	.	.
COc1ccccc1-c1nc(C#N)c(N2CCN(c3ccccc3)CC2)o1	.	.	.	.	.	.
Cc1cc(C)c(C#N)c(N2CCCC(C(N)=O)C2)n1 (stereo not drawn)	4.14	.	.	/	.	.
Cc1cc(C(=O)N2CCN(C(=O)C3CCCO3)CC2)no1 (stereo not drawn)	.	.	.	.	.	.
O=C(NCc1ccco1)c1cc2nc(-c3cccs3)cc(C(F)(F)F)n2n1	2.12	.	.	/	.	.
O=C(NCc1ccco1)C(c1ccc(F)cc1)N(Cc1cccnc1)C(=O)Cn1nnc2ccccc21 (stereo not drawn)	.	.	.	.	.	.
CCn1cc(C(=O)NCCc2ccccc2)c(=O)c2cc(F)c(N3CCN(C)CC3)cc21	.	.	.	.	.	.
Cn1nnc2c(NCc3ccco3)nccc21	2.1	.	.	/	.	.
CCN1CCN(c2cc(C)c3cc(NC(=O)Cc4ccc(OC)c(OC)c4)ccc3n2)CC1	2.1	.	.	/	.	.
COC(=O)Cc1c(C)c2c(O)cc(C)cc2oc1=O	2.14	.	.	/	.	.
Cc1cc(N(C)C)c(C#N)c(N2CCOCC2)n1	.	.	.	.	.	.
Cn1cnnc1SCc1ccc(C#N)cc1Cl	.	.	.	.	.	.
COc1ccccc1Oc1c(C)oc2c(CN3CCN(C)CC3)c(O)ccc2c1=O	3.8	.	.	/	.	.
CCOC(=O)C1=CN(C)C=C(C(=O)OCC)C1c1ccsc1	4.85	.	.	/	.	.
Cc1ccc(CNC(=O)CCCNS(=O)(=O)c2cccc3nonc23)cc1	.	.	.	.	.	.
CC(C)COC(=O)NCC12C=CC(O1)C1C(=O)N(c3ccc(Cl)cc3)C(=O)C12 (stereo not drawn)	.	.	.	.	25	.
COc1ccc(S(=O)(=O)N(C)CC(=O)N2CCOCC2)cc1Cl	.	.	.	.	.	.
COc1ccc(-c2nnc3ccc(SCC(=O)N4CCCC4)nn23)cc1	.	.	.	.	.	.
CCSc1nnc(NC(=O)NC(CC)(C(F)(F)F)C(F)(F)F)s1	.	.	.	.	.	.
c1ccc2c3c(cc(N4CCOCC4)c2c1)OC1(N2CCOCC2)CCCCC1O3 (stereo not drawn)	3.9	.	.	/	.	.
O=C(O)c1cc2n(n1)C(C(F)(F)F)CC(c1ccco1)N2 (stereo not drawn)	.	.	.	.	.	.
Cc1sc2ncnc(N[C@@H](CCC(=O)O)C(=O)O)c2c1C	.	.	.	.	.	.
Cc1ccc2[nH]c(=S)cc(C)c2c1	.	.	.	.	.	.
O=C(Nc1ccc(Cl)cc1)c1cc2nc(-c3ccco3)cc(C(F)(F)F)n2n1	2.5	.	.	.	.	.
Cc1cc(C(F)F)n2nc(C(=O)Nc3ccccc3Br)nc2n1	.	.	.	.	.	.
